Measurements taken from article PMC11006913.
Numbering of substitutions follows the chain as printed.

Legend:
Experiment in all cases: PBM; 200 nM protein, PBS
Details in all cases: dsDNA, one strand shown
NKX2-4 [1] = molecular target: T1, NKX2-4 (Homo sapiens, UniProt Q9H2Z4 175-261, P217L)
T1 sequence: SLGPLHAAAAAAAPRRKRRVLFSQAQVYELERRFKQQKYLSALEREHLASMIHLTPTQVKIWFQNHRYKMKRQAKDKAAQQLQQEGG

NKX2-4 [2] = molecular target: T2, NKX2-4 (Homo sapiens, UniProt Q9H2Z4 175-261, T231S)
T2 sequence: T1 sequence with L43P, T57S

NKX2-4 [3] = molecular target: T3, NKX2-4 (Homo sapiens, UniProt Q9H2Z4 175-261)
T3 sequence: T1 sequence with L43P

NKX2-4 [4] = molecular target: T4, NKX2-4 (Homo sapiens, UniProt Q9H2Z4 175-261, R246Q)
T4 sequence: T1 sequence with L43P, R72Q

HOXD13 [5] = molecular target: HOXD13 (Homo sapiens, UniProt P35453 263-343, T313R)
Sequence of HOXD13 (Homo sapiens, UniProt P35453 263-343, T313R) (P35453 263-343 T313R): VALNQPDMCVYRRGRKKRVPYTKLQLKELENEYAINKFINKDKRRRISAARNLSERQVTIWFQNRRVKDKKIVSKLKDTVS

HOXD13 [6] = molecular target: HOXD13 (Homo sapiens, UniProt P35453 263-343)
Sequence of HOXD13 (Homo sapiens, UniProt P35453 263-343) (P35453 263-343): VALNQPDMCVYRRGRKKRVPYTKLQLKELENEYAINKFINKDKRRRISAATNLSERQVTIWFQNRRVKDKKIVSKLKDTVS

HOXD13 [7] = molecular target: HOXD13 (Homo sapiens, UniProt P35453 263-343, T313A)
Sequence of HOXD13 (Homo sapiens, UniProt P35453 263-343, T313A) (P35453 263-343 T313A): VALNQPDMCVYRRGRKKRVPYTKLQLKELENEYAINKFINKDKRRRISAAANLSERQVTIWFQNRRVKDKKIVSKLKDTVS

PAX4 [8] = molecular target: T5, PAX4 (Homo sapiens, UniProt O43316 9-242, R200K)
T5 sequence: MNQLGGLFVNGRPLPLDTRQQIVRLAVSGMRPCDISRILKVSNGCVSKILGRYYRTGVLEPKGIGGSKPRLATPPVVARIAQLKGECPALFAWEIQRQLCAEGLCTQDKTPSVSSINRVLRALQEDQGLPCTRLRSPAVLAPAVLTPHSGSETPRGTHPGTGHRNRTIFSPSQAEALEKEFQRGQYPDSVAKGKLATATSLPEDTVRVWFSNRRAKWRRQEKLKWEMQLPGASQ

PAX4 [9] = molecular target: T6, PAX4 (Homo sapiens, UniProt O43316 9-242)
T6 sequence: T5 sequence with K192R

ALX3 [10] = molecular target: ALX3 (Homo sapiens, UniProt O95076 139-225, N203Q)
Sequence of ALX3 (Homo sapiens, UniProt O95076 139-225, N203Q) (O95076 139-225 N203Q): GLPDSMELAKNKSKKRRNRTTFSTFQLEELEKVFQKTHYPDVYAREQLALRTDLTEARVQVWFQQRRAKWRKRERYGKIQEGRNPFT

PAX4 [11] = molecular target: T7, PAX4 (Homo sapiens, UniProt O43316 9-242, R200Q)
T7 sequence: T5 sequence with K192Q

PAX4 [12] = molecular target: T8, PAX4 (Homo sapiens, UniProt O43316 9-242, F177V)
T8 sequence: T5 sequence with F169V, K192R

ALX3 [13] = molecular target: ALX3 (Homo sapiens, UniProt O95076 139-225)
Sequence of ALX3 (Homo sapiens, UniProt O95076 139-225) (O95076 139-225): as the sequence (O95076 139-225 N203Q) above, with Q65N counted along it

PAX4 [14] = molecular target: T9, PAX4 (Homo sapiens, UniProt O43316 9-242, F177Y)
T9 sequence: T5 sequence with F169Y, K192R

VAX1 [15] = molecular target: VAX1 (Homo sapiens, UniProt Q5SQQ9 86-172)
Sequence of VAX1 (Homo sapiens, UniProt Q5SQQ9 86-172) (Q5SQQ9 86-172): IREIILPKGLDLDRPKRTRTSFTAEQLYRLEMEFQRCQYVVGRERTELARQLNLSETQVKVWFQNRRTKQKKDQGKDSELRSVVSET

ALX3 [16] = molecular target: ALX3 (Homo sapiens, UniProt O95076 139-225, L168Q)
Sequence of ALX3 (Homo sapiens, UniProt O95076 139-225, L168Q) (O95076 139-225 L168Q): as the sequence (O95076 139-225 N203Q) above, with L30Q, Q65N counted along it

ALX3 [17] = molecular target: ALX3 (Homo sapiens, UniProt O95076 139-225, L168V)
Sequence of ALX3 (Homo sapiens, UniProt O95076 139-225, L168V) (O95076 139-225 L168V): as the sequence (O95076 139-225 N203Q) above, with L30V, Q65N counted along it

VAX1 [18] = molecular target: VAX1 (Homo sapiens, UniProt Q5SQQ9 86-172, T142I)
Sequence of VAX1 (Homo sapiens, UniProt Q5SQQ9 86-172, T142I) (Q5SQQ9 86-172 T142I): as the sequence (Q5SQQ9 86-172) above, with T57I counted along it

PAX4 [19] = molecular target: T10, PAX4 (Homo sapiens, UniProt O43316 9-242, R227W)
T10 sequence: T5 sequence with K192R, R219W

ALX3 [20] = molecular target: ALX3 (Homo sapiens, UniProt O95076 139-225, N203S)
Sequence of ALX3 (Homo sapiens, UniProt O95076 139-225, N203S) (O95076 139-225 N203S): as the sequence (O95076 139-225 N203Q) above, with Q65S counted along it

VAX1 [21] = molecular target: VAX1 (Homo sapiens, UniProt Q5SQQ9 86-172, K157R)
Sequence of VAX1 (Homo sapiens, UniProt Q5SQQ9 86-172, K157R) (Q5SQQ9 86-172 K157R): as the sequence (Q5SQQ9 86-172) above, with K72R counted along it

NKX2-6 = molecular target: T11, NKX2-6 (Homo sapiens, UniProt A6NCS4 118-204, R150C)
T11 sequence: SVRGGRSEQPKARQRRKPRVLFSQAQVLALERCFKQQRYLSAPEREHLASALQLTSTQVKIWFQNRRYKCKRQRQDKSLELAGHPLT

**Q.** How did the binding signal (NKX2-4 [1]) turn out when GCGAGCCA was run?
**A.** The binding signal was 9.74 upbm affinity estimate (log intensity, higher = more binding, comparable within an allelic series).

**Q.** What about the binding signal (NKX2-4 [2]) of the same sequence?
**A.** Its binding signal is 9.69 upbm affinity estimate (log intensity, higher = more binding, comparable within an allelic series).

**Q.** And the binding signal (NKX2-4 [3])?
**A.** The binding signal was 9.69 upbm affinity estimate (log intensity, higher = more binding, comparable within an allelic series).

**Q.** And the binding signal (NKX2-4 [4])?
**A.** The binding signal was 9.76 upbm affinity estimate (log intensity, higher = more binding, comparable within an allelic series).

**Q.** Which binding signal (NKX2-4 [1]) does the source give for CTATTAAC here?
**A.** Its binding signal is 11.7 upbm affinity estimate (log intensity, higher = more binding, comparable within an allelic series).

**Q.** What about the binding signal (NKX2-4 [2]) of the same sequence?
**A.** Its binding signal is 11.8 upbm affinity estimate (log intensity, higher = more binding, comparable within an allelic series).

**Q.** And the binding signal (NKX2-4 [3])?
**A.** Its binding signal is 11.6 upbm affinity estimate (log intensity, higher = more binding, comparable within an allelic series).

**Q.** And the binding signal (HOXD13 [5])?
**A.** The binding signal was 10.8 upbm affinity estimate (log intensity, higher = more binding, comparable within an allelic series).

**Q.** What about the binding signal (HOXD13 [6]) of the same sequence?
**A.** The binding signal was 12 upbm affinity estimate (log intensity, higher = more binding, comparable within an allelic series).

**Q.** What about the binding signal (NKX2-4 [4]) of the same sequence?
**A.** Its binding signal is 11.8 upbm affinity estimate (log intensity, higher = more binding, comparable within an allelic series).

**Q.** What about the binding signal (HOXD13 [7]) of the same sequence?
**A.** The binding signal was 11.8 upbm affinity estimate (log intensity, higher = more binding, comparable within an allelic series).

**Q.** With CCCGGCGC as the sequence, how does the binding signal (NKX2-4 [1]) read?
**A.** Its binding signal is 9.45 upbm affinity estimate (log intensity, higher = more binding, comparable within an allelic series).

**Q.** And the binding signal (NKX2-4 [2])?
**A.** Its binding signal is 9.31 upbm affinity estimate (log intensity, higher = more binding, comparable within an allelic series).

**Q.** And the binding signal (PAX4 [8])?
**A.** Its binding signal is 9.17 upbm affinity estimate (log intensity, higher = more binding, comparable within an allelic series).

**Q.** And the binding signal (PAX4 [9])?
**A.** The binding signal was 9.1 upbm affinity estimate (log intensity, higher = more binding, comparable within an allelic series).

**Q.** What about the binding signal (NKX2-4 [3]) of the same sequence?
**A.** Its binding signal is 9.49 upbm affinity estimate (log intensity, higher = more binding, comparable within an allelic series).

**Q.** And the binding signal (ALX3 [10])?
**A.** The binding signal was 7.83 upbm affinity estimate (log intensity, higher = more binding, comparable within an allelic series).

**Q.** And the binding signal (PAX4 [11])?
**A.** Its binding signal is 9.2 upbm affinity estimate (log intensity, higher = more binding, comparable within an allelic series).

**Q.** What about the binding signal (PAX4 [12]) of the same sequence?
**A.** Its binding signal is 9.03 upbm affinity estimate (log intensity, higher = more binding, comparable within an allelic series).

**Q.** What about the binding signal (ALX3 [13]) of the same sequence?
**A.** The binding signal was 7.67 upbm affinity estimate (log intensity, higher = more binding, comparable within an allelic series).

**Q.** And the binding signal (NKX2-4 [4])?
**A.** The binding signal was 9.55 upbm affinity estimate (log intensity, higher = more binding, comparable within an allelic series).

**Q.** And the binding signal (PAX4 [14])?
**A.** The binding signal was 9.02 upbm affinity estimate (log intensity, higher = more binding, comparable within an allelic series).

**Q.** What about the binding signal (VAX1 [15]) of the same sequence?
**A.** The binding signal was 7.45 upbm affinity estimate (log intensity, higher = more binding, comparable within an allelic series).

**Q.** And the binding signal (ALX3 [16])?
**A.** Its binding signal is 7.69 upbm affinity estimate (log intensity, higher = more binding, comparable within an allelic series).

**Q.** What about the binding signal (ALX3 [17]) of the same sequence?
**A.** Its binding signal is 7.67 upbm affinity estimate (log intensity, higher = more binding, comparable within an allelic series).

**Q.** And the binding signal (VAX1 [18])?
**A.** Its binding signal is 7.15 upbm affinity estimate (log intensity, higher = more binding, comparable within an allelic series).

**Q.** What about the binding signal (PAX4 [19]) of the same sequence?
**A.** The binding signal was 9.13 upbm affinity estimate (log intensity, higher = more binding, comparable within an allelic series).

**Q.** What about the binding signal (ALX3 [20]) of the same sequence?
**A.** The binding signal was 7.82 upbm affinity estimate (log intensity, higher = more binding, comparable within an allelic series).

**Q.** And the binding signal (VAX1 [21])?
**A.** The binding signal was 7.47 upbm affinity estimate (log intensity, higher = more binding, comparable within an allelic series).

**Q.** What does the source list for CAAGTGCA?
**A.** binding signal (NKX2-4 [1]): 12.1 upbm affinity estimate (log intensity, higher = more binding, comparable within an allelic series); binding signal (NKX2-4 [2]): 12.5 upbm affinity estimate (log intensity, higher = more binding, comparable within an allelic series); binding signal (NKX2-4 [3]): 12 upbm affinity estimate (log intensity, higher = more binding, comparable within an allelic series); binding signal (NKX2-6): 11.4 upbm affinity estimate (log intensity, higher = more binding, comparable within an allelic series); binding signal (NKX2-4 [4]): 12.7 upbm affinity estimate (log intensity, higher = more binding, comparable within an allelic series)
